{"source": "PubChem BioAssay AID2546", "about": "(National Center for Advancing Translational Sciences (NCATS), 2010)", "note": "The whole screen tested about 310,000 compounds, of which about 11,000 (3.5%) were called active. Inconclusive results (about 8%) are left out. The entries come from a sample that favours actives as a whole. Unmarked numbers belong to inactive results. Calls come from the whole dose curve; as a rule, active = well fitted inhibition curve with a large enough effect; inconclusive = small, poorly fitted or top-dose-only effect, or effect the other way; inactive = flat fitted curve, though single readings scatter. % is set by controls: 0 for no effect and ±100 for the full control effect; potency is the fitted concentration of half-maximal effect."}
{"assay": "VP16 counterscreen qHTS for inhibitors of ROR gamma transcriptional activity;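 note: Gal4-VP16 expression switched on by copper sulfate through the metallothionein promoter; nearly all actives have a fitted effect of over 50% in size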", "details": "Drosophila S2 Gal4-VP16 UAS-luciferase, luminescence, 20 h; series mostly up to 53.6 µM; activity, negative = inhibition: at the top concentration", "units": {"activity, negative = inhibition": "%"}}
{"smiles": "O=C(CCC(=O)N/N=C/c1ccc(Br)o1)N/N=C/c1ccc(Br)o1", "activity, negative = inhibition": -5.41}
{"smiles": "CCCCC(=O)NCc1ccc(F)cc1", "activity, negative = inhibition": -3.24}
{"smiles": "CCOc1ccc(S(=O)(=O)N2CCC(C(=O)NCc3ccccn3)CC2)cc1Cl", "activity, negative = inhibition": 2.16}
{"smiles": "Cc1ccc(C)c(-n2c(SCC(=O)O)nc3sc4c(c3c2=O)CCCC4)c1", "activity, negative = inhibition": -15.4}
{"smiles": "COc1ccc(C(=O)NNC(=S)NC(=O)c2ccccc2[N+](=O)[O-])cc1", "activity, negative = inhibition": -2.15}
{"smiles": "Cc1ccc(SCCSc2ncccn2)cc1", "activity, negative = inhibition": -12}
{"smiles": "Cc1noc(C)c1/C=N/Nc1ccc2ccccc2n1", "activity, negative = inhibition": 6.11}
{"smiles": "COc1ccc(CCN2CC(C(=O)NCCN3CCNC3=O)CCC2=O)cc1", "note": "(centres undefined)", "activity, negative = inhibition": -15.9}
{"smiles": "COc1ccc(CC(=O)N2N=C(C)CC2(O)C(F)(F)F)cc1", "note": "(centres undefined)", "Potency": "8.91 µM (active)"}
{"smiles": "CCOC(=O)c1c(C)[nH]c(C(=O)NCc2ccccc2OC)c1C", "activity, negative = inhibition": -2.66}
{"smiles": "O=[N+]([O-])c1ccc2nc(-c3ccccn3)[nH]c2c1", "Potency": "6.31 µM (active)"}
{"smiles": "COc1ccc(C(=O)CSc2nc(C)cc(C)n2)cc1[N+](=O)[O-]", "activity, negative = inhibition": 8.46}
{"smiles": "COc1ccc(CNC(=O)C2CCN(S(=O)(=O)c3ccc(SC)cc3)CC2)cc1", "activity, negative = inhibition": -15.2}
{"smiles": "NC(=O)c1cc2ccccc2o/c1=N/NC(=O)c1cccc(F)c1", "activity, negative = inhibition": -20.1}
{"smiles": "CCOc1ccc(-c2noc(CCC(=O)NC3CCCC3)n2)cc1OC", "activity, negative = inhibition": 6.06}
{"smiles": "CC(C)=C(NC(=O)c1ccccc1)C(=O)N/N=C(\\C)c1ccccc1O", "Potency": "2.51 µM (active)"}
{"smiles": "COc1ccc(NC(=O)CCCN2C(=O)C(c3ccccc3)Oc3cccnc32)cc1", "note": "(centres undefined)", "activity, negative = inhibition": 0.496}
{"smiles": "COc1ccc(-n2c(-c3ccc(OC)c(OC)c3)n[nH]c2=S)cc1", "activity, negative = inhibition": -11.1}
{"smiles": "COC(=O)c1ccc(CN2CCCC(C(=O)Nc3cccc(-n4cnnn4)c3)C2)cc1", "note": "(centres undefined)", "activity, negative = inhibition": -0.887}
{"smiles": "Cc1ccccc1-c1n[nH]c(=S)n1/N=C/c1ccc(-c2ccccc2Br)o1", "activity, negative = inhibition": -9.75}
{"smiles": "O=C(Nc1ccc2nc3n(c(=O)c2c1)CCCCC3)c1ccccc1Cl", "activity, negative = inhibition": -19.2}
{"smiles": "COc1ccc(OC)c(S(=O)(=O)N2CCCC(C(=O)NCCc3ccccc3)C2)c1", "note": "(centres undefined)", "activity, negative = inhibition": 3.86}
{"smiles": "Cc1nn(CC(=O)NCc2ccccn2)c(C)c1[N+](=O)[O-]", "activity, negative = inhibition": 1.72}
{"smiles": "CSc1ncc(Cl)c(C(=O)Nc2cc(C)ccc2C)n1", "activity, negative = inhibition": 2.76}
{"smiles": "NC(=O)COC(=O)/C=C/c1ccc2ccccc2n1", "activity, negative = inhibition": 2.36}
{"smiles": "Clc1ccc(C(Cn2ccnc2)OCc2ccsc2Cl)c(Cl)c1", "note": "(centres undefined)", "Potency": "15.8 µM (active)"}
{"smiles": "COc1ccc(C)cc1NC(=S)N1CCOCC1", "activity, negative = inhibition": -2.62}
{"smiles": "COc1ccc(CN(C)C(=O)Cc2ccsc2)c(OC)c1OC", "activity, negative = inhibition": -2.7}
{"smiles": "O=C(NNC(=O)C(O)c1ccccc1)NC1CCCCC1", "note": "(centres undefined)", "activity, negative = inhibition": -6.21}
{"smiles": "COc1ccc(CNS(=O)(=O)c2ccc(-c3cnc(C4CC4)o3)cc2)cc1", "activity, negative = inhibition": -15.3}
{"smiles": "Cc1ccc(Nc2nc(N)nc(CSc3nnc(C)s3)n2)cc1", "activity, negative = inhibition": 5.43}
{"smiles": "CCn1c(O)c(N=NC2=NC(=O)CS2)c2cc(C)ccc21", "Potency": "12.6 µM (active)"}
{"smiles": "COc1cc2c(cc1OC)C(c1ccccc1Br)NC(=O)C2", "note": "(centres undefined)", "activity, negative = inhibition": -3.64}
{"smiles": "COc1ccc(OCc2cc(C(=O)NCC3(C)COC3)no2)c(Cl)c1", "activity, negative = inhibition": 22.6}
{"smiles": "COCCNC(=O)c1ccc2c(c1)ncn2-c1ccc(C)c(Cl)c1", "activity, negative = inhibition": 2.37}
{"smiles": "CCCSc1nc2sc3c(c2c(=O)n1-c1ccc(OC)cc1)CCN(C)C3", "activity, negative = inhibition": -0.0853}
{"smiles": "Cc1ccc(/C=N/NC(=O)c2cc3ccccc3cc2O)o1", "Potency": "1.58 µM (active)"}
{"smiles": "CCN(CC)CCn1c(=S)[nH]c2ncccc2c1=O", "activity, negative = inhibition": 7.04}
{"smiles": "CCOc1ccc(N(C)Cc2cc(=O)oc3ccc(OC)cc23)cc1", "activity, negative = inhibition": -9.57}
{"smiles": "Cc1cccc(NC(=O)C(C)SCc2ccccc2)c1", "note": "(centres undefined)", "activity, negative = inhibition": -3.55}
{"smiles": "COc1ccc(/C=C2\\SC(=S)N(CCC(=O)Nc3cccc(C(=O)O)c3)C2=O)cc1OC", "activity, negative = inhibition": -1.72}
{"smiles": "COc1ccc(CSc2nnnn2-c2ccc(O)cc2)cc1F", "activity, negative = inhibition": -0.122}
{"smiles": "Cc1cccn2c(=O)c3cc(C(=O)NCCN4CCOCC4)c(=N)n(Cc4cccnc4)c3nc12", "activity, negative = inhibition": -1.41}
{"smiles": "Fc1cc(F)c2nc(Nc3nc4c(F)cccc4s3)sc2c1", "Potency": "7.08 µM (active)"}
{"smiles": "COc1cc(SC)ccc1C(=O)Nc1nc(C)cs1", "Potency": "3.98 µM (active)"}
{"smiles": "CCOC(=O)C1(CCOc2ccccc2)CCN(Cc2cc(OC)c(O)cc2Cl)CC1", "activity, negative = inhibition": -6.99}
{"smiles": "CCn1c(CC(=O)Nc2ccccc2)nnc1SCC(=O)N1CCOCC1", "activity, negative = inhibition": -3.65}
{"smiles": "Cc1cc(=O)[nH]c(SCc2cccc(F)c2)n1", "activity, negative = inhibition": 11.1}
{"smiles": "Cn1cc(S(=O)(=O)Nc2ccc(Cl)cc2Cl)c(=O)n(C)c1=O", "activity, negative = inhibition": -9.29}
{"smiles": "Cn1ccnc1SCC(=O)Nc1ccc2c(c1)OCCO2", "activity, negative = inhibition": 13.4}
{"smiles": "O=C(COC(=O)c1ccc(Oc2ccccc2)cc1)Nc1nnc(-c2ccccc2)o1", "Potency": "5.62 µM (active)"}
{"smiles": "Cn1cccc1/C=N/NC(=O)CNc1cccc2ccccc12", "activity, negative = inhibition": -5.21}
{"smiles": "COc1ccc(CS(=O)/C(Cl)=C(/Cl)C(=O)Nc2ccc(OC)nc2)cc1", "note": "(centres undefined)", "Potency": "3.98 µM (active)"}
{"smiles": "Cc1c(CC(=O)NCC(=O)NCC(=O)O)c(=O)oc2cc3oc4c(c3cc12)CCCC4", "activity, negative = inhibition": -3.98}
